Drawing on PubChem BioAssay (EPA / NIEHS), this text covers outcome and AC50 for 8 compounds.

The nature of experiment [1]: ATG_TAL_CIS: Attagene CIS-FACTORIAL HepG2 Assay for human TAL Basal Promoter (AID 2282966; active = hit-call score of the fitted dose curve at least 0.9, where 1 is the maximum; inactive = score below 0.9;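 note: background control endpoint measuring basal TAL promoter reporter mRNA not a specific factor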). The note with it: HepG2 Attagene cis-factorial TAL promoter reporter; actives raise or lower the signal. The method, boiled down:
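HepG2 cells transiently transfected with multiplexed cis-promoter reporter units, dosed 24 h. Reporter mRNA quantified by RT-PCR, 6-FAM labelling, HpaI digestion and capillary electrophoresis; TAL basal promoter serves as background control, fitted bidirectionally versus DMSO.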

Experiment [2] in a line: ATG_TGFb_CIS: Attagene CIS-FACTORIAL HepG2 Assay for human Transforming Growth Factor (TGF) (AID 2282967; active = hit-call score of the fitted dose curve at least 0.9, where 1 is the maximum; inactive = score below 0.9). The note with it: HepG2 Attagene CIS TGFb reporter, mRNA transcription; actives raise or lower the signal. The method, boiled down: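 Transient MRTU transfection of HepG2 (FuGene 6). Dose 24 h. TriZol RNA, oligo(dT) RT, PCR, 6-FAM primer extension, HpaI cut, CE. Bidirectional fit, DMSO = baseline.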

Experiment [3] in a line: ATG_VDRE_CIS: Attagene CIS-FACTORIAL HepG2 Assay for human Vitamin D Receptor Element (VDRE) (AID 2282968; active = hit-call score of the fitted dose curve at least 0.9, where 1 is the maximum; inactive = score below 0.9). The following applies: HepG2 VDRE cis-reporter transcription, actives raise or lower the signal. Put shortly:
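In transiently transfected HepG2 liver cells, gain or loss of reporter mRNA after 24 h exposure is scored relative to DMSO, using fluorescence detection by capillary electrophoresis of RT-PCR products.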

Experiment [4] addresses Steroid hormone receptor ERR1 (Homo sapiens) (UniProt P11474). Kind of experiment: ATG_ERRa_TRANS: Attagene TRANS-FACTORIAL HepG2 Assay for human Estrogen-Related Receptor alpha (ERRa) (AID 2282971). The following applies: HepG2 Attagene TRANS reporter, ERRa transactivation. Put shortly:
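HepG2 cells transiently transfected with GAL4-UAS reporter units and chimeric NR-Gal4 constructs; after 24 hour compound incubation, reporter mRNA quantified by RT-PCR, fluorescent labelling and capillary electrophoresis, gain of signal versus DMSO.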

Experiment [5] is described as follows: ATG_M_19_TRANS: Attagene TRANS-FACTORIAL HepG2 Assay for M19 Transcription Factor (Internal Marker) (AID 2282974). The note with it: HepG2 Attagene TRANS-FACTORIAL M19 internal marker reporter. The method, boiled down:
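HepG2 cells transiently transfected with multiple GAL4-UAS reporter transcription units were exposed to chemicals for 24 h. Reporter mRNA was read by RT-PCR, 6-FAM primer extension, HpaI digestion and capillary electrophoresis; gain of signal fitted relative to DMSO.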

Experiment [6] addresses Estrogen-related receptor gamma (Homo sapiens) (UniProt P62508). The experiment is described as follows: ATG_ERRg_TRANS: Attagene TRANS-FACTORIAL HepG2 Assay for human Estrogen-Related Receptor gamma (ERRg) (AID 2282977).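 Note: hits increase reporter signal over DMSO so potencies reflect activators.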 The note with it: HepG2 Attagene TRANS reporter, ERRg transactivation. The method, boiled down:
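HepG2 cells transiently transfected with multiplexed GAL4-UAS reporter units and chimeric NR-Gal4 constructs were exposed to test chemicals for 24 h. Reporter mRNA was measured by RT-PCR, 6-FAM primer extension, HpaI digestion and capillary electrophoresis; gain-of-signal versus DMSO.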

Experiment [7] has as its target Glucocorticoid receptor (Homo sapiens) (UniProt P04150). The experiment is described as follows: ATG_GR_TRANS: Attagene TRANS-FACTORIAL HepG2 Assay for human Glucocorticoid Receptor (GR) (AID 2282978).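 Note: activators score as hits since higher reporter transcript over DMSO is fitted.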 The note with it: HepG2 Attagene TRANS GR reporter, mRNA transcription. The method, boiled down: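 HepG2 cells transiently transfected with multiplexed reporter units in which chimeric NR-GAL4 proteins drive GAL4-UAS reporters; 24 h compound exposure. Reporter mRNA measured by RT-PCR, 6-FAM labelling, HpaI digestion and capillary electrophoresis; gain-of-signal fitted versus DMSO.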

Experiment [8] addresses Bile acid receptor (Homo sapiens) (UniProt Q96RI1). The experiment is described as follows: ATG_FXR_TRANS: Attagene TRANS-FACTORIAL HepG2 Assay for Farnesoid X Receptor (FXR) (AID 2282979).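 Note: hits raise reporter mRNA above DMSO so AC50 marks FXR activation.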 The following applies: HepG2 Attagene TRANS FXR-GAL4 reporter transcription. The method, boiled down:
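HepG2 cells were transiently transfected with GAL4-UAS reporters driven by chimeric NR-Gal4 proteins and dosed for 24 h. Reporter mRNA was quantified by RT-PCR, fluorescent labelling, HpaI digestion and capillary electrophoresis, with gain of signal scored versus DMSO.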

Experiment [9] addresses Oxysterols receptor LXR-alpha (Homo sapiens) (UniProt Q13133). Kind of experiment: ATG_LXRa_TRANS: Attagene TRANS-FACTORIAL HepG2 Assay for human Liver X Receptor alpha (LXRa) (AID 2282980). The note with it: HepG2 Attagene TRANS reporter, LXRa transactivation. Put shortly:
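HepG2 cells transiently transfected with GAL4-UAS reporter units for chimeric NR-Gal4 proteins, exposed to chemicals for 24 h. Reporter mRNA quantified by RT-PCR and capillary electrophoresis; gain of signal fitted relative to DMSO.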

For experiment [10], the target named is Oxysterols receptor LXR-beta (Homo sapiens) (UniProt P55055). Kind of experiment: ATG_LXRb_TRANS: Attagene TRANS-FACTORIAL HepG2 Assay for human Liver X Receptor beta (LXRb) (AID 2282981). The following applies: HepG2 Attagene TRANS GAL4-LXRb reporter, mRNA. The method, boiled down: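 Cells: HepG2, transiently transfected with GAL4-UAS reporter units plus LXRb-Gal4 fusion. Treatment: 24 h. Detection: reporter mRNA by RT-PCR, 6-FAM labelling, HpaI digestion, capillary electrophoresis.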
Oxysterols receptor LXR-beta (Homo sapiens), sequence (P55055 whole entry, looked up, the tested form may be a part): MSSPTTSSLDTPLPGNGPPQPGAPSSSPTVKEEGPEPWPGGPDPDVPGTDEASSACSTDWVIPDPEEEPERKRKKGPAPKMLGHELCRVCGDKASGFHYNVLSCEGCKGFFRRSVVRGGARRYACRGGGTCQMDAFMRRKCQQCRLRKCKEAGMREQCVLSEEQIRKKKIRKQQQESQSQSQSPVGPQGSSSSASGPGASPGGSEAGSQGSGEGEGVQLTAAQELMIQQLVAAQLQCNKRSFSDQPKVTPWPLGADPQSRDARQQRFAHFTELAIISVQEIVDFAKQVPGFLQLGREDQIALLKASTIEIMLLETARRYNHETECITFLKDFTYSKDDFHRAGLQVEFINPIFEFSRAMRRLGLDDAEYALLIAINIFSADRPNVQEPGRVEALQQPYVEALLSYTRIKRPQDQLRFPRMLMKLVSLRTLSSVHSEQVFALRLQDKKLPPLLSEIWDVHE

Experiment [11] deals with Hepatocyte nuclear factor 4-alpha (Homo sapiens) (UniProt P41235). The experiment is described as follows: ATG_HNF4a_TRANS: Attagene TRANS-FACTORIAL HepG2 Assay for human Hepatocyte Nuclear Factor 4 alpha (HNF4a) (AID 2282982). The following applies: HepG2 HNF4a transactivation reporter, mRNA readout. The method, boiled down: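 Transfected HepG2 reporter cells are dosed for 24 h; reporter RNA is reverse-transcribed, amplified, fluorescently labelled and HpaI-digested before CE sizing. Positive-direction fit against DMSO.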
Hepatocyte nuclear factor 4-alpha (Homo sapiens), sequence (P41235 whole entry, looked up): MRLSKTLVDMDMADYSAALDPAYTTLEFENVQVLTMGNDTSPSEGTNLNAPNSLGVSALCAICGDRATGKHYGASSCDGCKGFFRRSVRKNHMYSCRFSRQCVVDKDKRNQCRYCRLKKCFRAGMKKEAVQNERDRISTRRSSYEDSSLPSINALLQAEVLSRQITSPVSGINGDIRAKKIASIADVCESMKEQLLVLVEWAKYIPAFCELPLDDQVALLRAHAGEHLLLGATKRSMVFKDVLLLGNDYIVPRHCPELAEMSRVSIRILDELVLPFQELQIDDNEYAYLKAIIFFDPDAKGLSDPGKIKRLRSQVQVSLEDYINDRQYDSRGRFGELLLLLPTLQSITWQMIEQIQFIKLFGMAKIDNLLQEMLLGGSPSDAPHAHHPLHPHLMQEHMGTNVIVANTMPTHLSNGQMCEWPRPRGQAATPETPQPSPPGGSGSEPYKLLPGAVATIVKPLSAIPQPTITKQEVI

A short description of experiment [12]: ATG_M_32_TRANS: Attagene TRANS-FACTORIAL HepG2 Assay for M32 Transcription Factor (Internal Marker) (AID 2282984). The note with it: HepG2 Attagene TRANS M32 internal marker reporter. Put shortly: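 Using transiently transfected HepG2 cells exposed to test chemicals for 24 h, reporter transcripts are converted to labelled cDNA fragments and quantified by capillary electrophoresis. DMSO defines the activity baseline.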

The target in experiment [13] is Transcriptional activator Myb (Homo sapiens) (UniProt P10242). Kind of experiment: ATG_Myb_CIS: Attagene CIS-FACTORIAL HepG2 Assay for human Myeloblastosis (Myb) Proto-Oncogene Transcription Factor (AID 2282986; active = hit-call score of the fitted dose curve at least 0.9, where 1 is the maximum; inactive = score below 0.9). The note with it: HepG2 Attagene CIS-FACTORIAL Myb reporter transcription; actives raise or lower the signal. Put shortly:
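HepG2 cells were transiently transfected with cis-regulated multiple reporter transcription units reflecting endogenous Myb activity, then exposed to compound for 24 hours. Reporter mRNA was measured by RT-PCR with capillary electrophoresis; bidirectional fitting versus DMSO baseline.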

Experiment [14] addresses Nuclear respiratory factor 1 (Homo sapiens) (UniProt Q16656). Kind of experiment: ATG_NRF1_CIS: Attagene CIS-FACTORIAL HepG2 Assay for human Nuclear Respiratory Factor 1 (NRF1) Orphan Gene (AID 2282987; active = hit-call score of the fitted dose curve at least 0.9, where 1 is the maximum; inactive = score below 0.9). The note with it: HepG2 NRF1 cis-element reporter, Attagene multiplex; actives raise or lower the signal. Put shortly: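 HepG2 cells transiently transfected with multiple reporter transcription units under cis-regulatory promoter control, so endogenous transcription-factor activity is read. After 24 h compound exposure, reporter mRNA quantified by RT-PCR, fluorescent labelling, HpaI digestion and capillary electrophoresis; bidirectional fitting versus DMSO.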

The target of experiment [15] is X-box-binding protein 1 (Homo sapiens) (UniProt P17861). The experiment is described as follows: ATG_Xbp1_CIS: Attagene CIS-FACTORIAL HepG2 Assay for human X-box Binding Protein 1 (XBP1) (AID 2282972; active = hit-call score of the fitted dose curve at least 0.9, where 1 is the maximum; inactive = score below 0.9). The following applies: HepG2 XBP1 cis-element reporter, Attagene multiplex; actives raise or lower the signal. The method, boiled down: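 Fluorescence-labelled cDNA fragments from reporter transcripts, separated by capillary electrophoresis, give the signal. Source: HepG2 cells transfected with promoter-driven reporter units, harvested 24 h post-dose. DMSO served as reference for bidirectional curve fitting.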
X-box-binding protein 1 (Homo sapiens), sequence (P17861 whole entry, looked up, the tested form may be a part): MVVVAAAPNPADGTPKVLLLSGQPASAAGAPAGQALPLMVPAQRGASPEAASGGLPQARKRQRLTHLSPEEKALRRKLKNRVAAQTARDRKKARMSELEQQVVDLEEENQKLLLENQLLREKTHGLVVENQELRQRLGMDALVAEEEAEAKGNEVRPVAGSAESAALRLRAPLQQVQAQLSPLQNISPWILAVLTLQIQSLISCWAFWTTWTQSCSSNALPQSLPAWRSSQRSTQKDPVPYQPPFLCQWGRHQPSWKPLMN

Experiment [16] can be described thus: ATG_GAL4_TRANS: Attagene TRANS-FACTORIAL HepG2 Assay for GAL4 (Internal Marker) (AID 2282976). The following applies: HepG2 Attagene TRANS GAL4 internal marker reporter. Put shortly: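 Background-control readout: GAL4-UAS reporter transcript in transiently transfected HepG2 cells after 24 h compound exposure. Measured by RT-PCR, 6-FAM primer extension, HpaI digest and capillary electrophoresis; gain-of-signal fit versus DMSO.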

The nature of experiment [17]: ATG_M_06_TRANS: Attagene TRANS-FACTORIAL HepG2 Assay for M06 Transcription Factor (Internal Marker) (AID 2282983).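 Note: reporter transcript level by RT-PCR then capillary electrophoresis fluorescence.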 The note with it: HepG2 Attagene TRANS M06 internal marker reporter. Put shortly: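 HepG2 cells transiently transfected with GAL4-UAS multiple reporter units, dosed 24 h. Reporter RNA reverse-transcribed, PCR-amplified, 6-FAM-labeled, HpaI-digested and quantified by capillary electrophoresis; this internal-marker signal fitted upward relative to DMSO.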

The target in experiment [18] is Nuclear receptor subfamily 4 group A member 2 (Homo sapiens) (UniProt P43354). The experiment is described as follows: ATG_NURR1_TRANS: Attagene TRANS-FACTORIAL HepG2 Assay for human Nuclear Receptor Related Protein 1 (NURR1) (AID 2282985). The note with it: HepG2 Attagene TRANS reporter, mRNA readout. The method, boiled down:
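Cells: HepG2, transiently transfected. Exposure: 24 h. Detection: fluorescence of labelled RT-PCR products separated by capillary electrophoresis; upward fit versus DMSO.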

The target of experiment [19] is Estrogen receptor (Homo sapiens) (UniProt P03372). The experiment is described as follows: ATG_ERa_TRANS: Attagene TRANS-FACTORIAL HepG2 Assay for human Estrogen Receptor alpha (ERa) (AID 2282970). The note with it: HepG2 Attagene TRANS ERa GAL4 reporter, mRNA. Put shortly: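 HepG2 cells transiently transfected with multiplexed GAL4-UAS reporter units read out chimeric NR-Gal4 activity. After 24 h compound exposure, reporter mRNA was quantified by RT-PCR, 6-FAM labeling, HpaI digestion and capillary electrophoresis, relative to DMSO.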

The structures appear in SMILES notation. Inconclusive results are not listed. Activity calls are given as the source filed them. Rule for the calls, unless noted: active = hit-call score of the fitted dose curve at least 0.9, where 1 is the maximum; inconclusive = response in the unintended direction; inactive = score below 0.9.

Glucocorticoid receptor (Homo sapiens), sequence (P04150 whole entry, looked up, the tested form may be a part): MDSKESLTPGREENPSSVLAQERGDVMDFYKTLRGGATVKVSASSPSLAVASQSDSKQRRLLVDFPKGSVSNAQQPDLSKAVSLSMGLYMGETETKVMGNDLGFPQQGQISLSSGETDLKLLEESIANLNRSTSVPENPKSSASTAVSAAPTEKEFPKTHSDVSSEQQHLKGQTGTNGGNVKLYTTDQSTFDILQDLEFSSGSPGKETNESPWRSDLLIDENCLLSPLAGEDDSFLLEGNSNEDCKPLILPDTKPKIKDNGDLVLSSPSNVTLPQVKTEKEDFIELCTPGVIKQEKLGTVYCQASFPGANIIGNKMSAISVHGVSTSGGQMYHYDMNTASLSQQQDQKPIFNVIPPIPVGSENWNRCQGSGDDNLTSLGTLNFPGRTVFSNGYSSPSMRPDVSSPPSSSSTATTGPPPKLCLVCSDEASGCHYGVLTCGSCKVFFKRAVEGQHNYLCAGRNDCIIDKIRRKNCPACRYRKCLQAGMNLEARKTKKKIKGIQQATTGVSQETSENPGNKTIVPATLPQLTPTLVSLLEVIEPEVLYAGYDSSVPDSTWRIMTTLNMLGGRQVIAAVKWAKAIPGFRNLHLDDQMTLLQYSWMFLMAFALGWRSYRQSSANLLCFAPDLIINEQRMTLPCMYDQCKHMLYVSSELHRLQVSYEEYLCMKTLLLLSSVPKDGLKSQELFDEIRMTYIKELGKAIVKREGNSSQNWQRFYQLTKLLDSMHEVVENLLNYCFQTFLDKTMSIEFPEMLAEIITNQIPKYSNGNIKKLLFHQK
Bile acid receptor (Homo sapiens), sequence (Q96RI1 whole entry, looked up, the tested form may be a part): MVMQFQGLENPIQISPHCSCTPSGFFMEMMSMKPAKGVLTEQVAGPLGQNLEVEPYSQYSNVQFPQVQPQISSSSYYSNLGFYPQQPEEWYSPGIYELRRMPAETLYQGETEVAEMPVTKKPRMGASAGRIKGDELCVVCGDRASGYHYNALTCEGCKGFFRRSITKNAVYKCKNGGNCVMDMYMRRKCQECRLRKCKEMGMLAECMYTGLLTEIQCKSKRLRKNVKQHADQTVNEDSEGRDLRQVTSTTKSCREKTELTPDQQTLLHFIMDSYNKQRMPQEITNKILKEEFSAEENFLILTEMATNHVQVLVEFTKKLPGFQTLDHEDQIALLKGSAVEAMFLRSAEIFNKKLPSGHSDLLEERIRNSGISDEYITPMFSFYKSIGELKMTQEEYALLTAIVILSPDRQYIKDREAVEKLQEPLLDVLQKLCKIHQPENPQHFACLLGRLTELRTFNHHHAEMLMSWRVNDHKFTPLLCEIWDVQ
Nuclear respiratory factor 1 (Homo sapiens), sequence (Q16656 whole entry, looked up): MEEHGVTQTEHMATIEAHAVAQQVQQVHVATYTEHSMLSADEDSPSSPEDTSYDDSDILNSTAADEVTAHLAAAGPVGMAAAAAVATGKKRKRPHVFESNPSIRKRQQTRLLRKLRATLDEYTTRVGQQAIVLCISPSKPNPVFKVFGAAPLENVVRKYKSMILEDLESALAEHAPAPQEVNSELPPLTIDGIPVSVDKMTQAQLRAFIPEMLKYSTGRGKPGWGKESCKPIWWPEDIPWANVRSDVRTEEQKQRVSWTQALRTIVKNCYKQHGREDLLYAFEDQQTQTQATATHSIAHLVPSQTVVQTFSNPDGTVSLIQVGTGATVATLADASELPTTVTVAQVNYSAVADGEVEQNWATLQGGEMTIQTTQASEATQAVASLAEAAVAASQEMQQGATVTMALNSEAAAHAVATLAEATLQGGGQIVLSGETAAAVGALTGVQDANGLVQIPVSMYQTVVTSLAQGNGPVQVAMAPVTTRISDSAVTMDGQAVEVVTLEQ
Transcriptional activator Myb (Homo sapiens), sequence (P10242 whole entry, looked up): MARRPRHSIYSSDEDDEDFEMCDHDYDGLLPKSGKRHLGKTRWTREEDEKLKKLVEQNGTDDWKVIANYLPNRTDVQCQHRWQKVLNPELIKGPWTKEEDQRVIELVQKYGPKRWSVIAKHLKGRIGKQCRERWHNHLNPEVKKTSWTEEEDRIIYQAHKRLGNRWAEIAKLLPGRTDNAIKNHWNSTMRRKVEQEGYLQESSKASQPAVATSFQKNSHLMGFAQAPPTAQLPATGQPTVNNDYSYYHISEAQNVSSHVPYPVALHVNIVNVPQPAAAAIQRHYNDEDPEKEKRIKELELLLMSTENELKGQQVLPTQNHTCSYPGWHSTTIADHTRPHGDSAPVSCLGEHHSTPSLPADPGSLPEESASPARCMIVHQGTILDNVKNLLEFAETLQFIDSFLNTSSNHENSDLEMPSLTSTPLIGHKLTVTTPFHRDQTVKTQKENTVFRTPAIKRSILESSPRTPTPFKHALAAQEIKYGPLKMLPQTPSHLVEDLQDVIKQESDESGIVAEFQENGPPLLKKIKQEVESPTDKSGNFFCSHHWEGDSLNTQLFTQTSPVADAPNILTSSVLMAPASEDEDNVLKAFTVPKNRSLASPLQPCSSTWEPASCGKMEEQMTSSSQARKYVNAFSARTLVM
Oxysterols receptor LXR-alpha (Homo sapiens), sequence (Q13133 whole entry, looked up, the tested form may be a part): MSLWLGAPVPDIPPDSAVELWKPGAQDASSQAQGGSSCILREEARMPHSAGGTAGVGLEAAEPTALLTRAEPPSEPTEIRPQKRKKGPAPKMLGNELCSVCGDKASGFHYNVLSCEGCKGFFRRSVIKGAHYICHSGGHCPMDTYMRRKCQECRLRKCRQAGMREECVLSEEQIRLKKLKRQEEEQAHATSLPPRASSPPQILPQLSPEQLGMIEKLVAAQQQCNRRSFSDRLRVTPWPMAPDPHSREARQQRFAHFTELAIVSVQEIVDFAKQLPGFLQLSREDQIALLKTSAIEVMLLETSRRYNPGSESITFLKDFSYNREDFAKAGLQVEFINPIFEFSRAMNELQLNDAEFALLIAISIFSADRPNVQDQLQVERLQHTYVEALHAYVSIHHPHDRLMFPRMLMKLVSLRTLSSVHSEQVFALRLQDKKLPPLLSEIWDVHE
Steroid hormone receptor ERR1 (Homo sapiens), sequence (P11474 whole entry, looked up, the tested form may be a part): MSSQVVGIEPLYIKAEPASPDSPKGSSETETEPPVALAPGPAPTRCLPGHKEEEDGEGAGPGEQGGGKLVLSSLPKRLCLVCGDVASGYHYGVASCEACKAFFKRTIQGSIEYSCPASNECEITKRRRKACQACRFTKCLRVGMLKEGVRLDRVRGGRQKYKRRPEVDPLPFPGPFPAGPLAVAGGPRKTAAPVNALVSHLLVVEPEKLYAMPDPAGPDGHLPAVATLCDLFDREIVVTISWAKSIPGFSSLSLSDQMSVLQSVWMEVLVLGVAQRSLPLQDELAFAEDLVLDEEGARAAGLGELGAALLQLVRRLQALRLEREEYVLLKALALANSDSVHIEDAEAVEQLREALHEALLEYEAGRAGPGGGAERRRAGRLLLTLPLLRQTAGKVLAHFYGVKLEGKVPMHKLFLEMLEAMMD
Estrogen-related receptor gamma (Homo sapiens), sequence (P62508 whole entry, looked up, the tested form may be a part): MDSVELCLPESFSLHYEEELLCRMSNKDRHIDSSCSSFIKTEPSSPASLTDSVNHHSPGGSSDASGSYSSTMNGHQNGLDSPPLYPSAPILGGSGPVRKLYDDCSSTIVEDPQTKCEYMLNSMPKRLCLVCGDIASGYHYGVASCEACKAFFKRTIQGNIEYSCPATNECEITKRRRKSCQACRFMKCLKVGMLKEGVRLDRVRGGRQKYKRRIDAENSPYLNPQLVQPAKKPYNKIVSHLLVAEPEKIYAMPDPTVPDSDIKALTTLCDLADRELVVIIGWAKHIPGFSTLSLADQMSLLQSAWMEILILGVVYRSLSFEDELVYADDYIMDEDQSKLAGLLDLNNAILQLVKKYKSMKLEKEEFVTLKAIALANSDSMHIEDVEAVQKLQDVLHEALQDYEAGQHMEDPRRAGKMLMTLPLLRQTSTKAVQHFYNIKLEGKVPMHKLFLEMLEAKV

A word on the AC50: it is the concentration giving half of the maximal activity seen. On to `CCCCCCCCCCCCCC[n+]1ccccc1`, for which the outcome in [1], in [2], in experiment [3], in experiment [4], in experiment [5] and in experiment [7] was inactive. Besides, the compound was called inactive in experiment [8], in [9], in experiment [13] and in [14]. Moreover, the AC50 in [6] was 189 µM (active); in experiment [10] it was 53.6 µM (active); in [11], 100 µM (active); in experiment [12] it was 47 µM (active).
`NNC(=O)CCCCC(=O)NN`: the outcome in experiment [1], in experiment [2], in [3], in experiment [4], in [15] and in [5] was inactive. The result in [16], in [8], in [10], in experiment [11], in [12] and in experiment [13] was inactive. The compound was called inactive in experiment [14].
As for `CCCCC(CC)C(=O)O` (stereo not drawn), the call in [1], in experiment [2], in experiment [15], in experiment [5], in experiment [16] and in [9] was inactive. Also, the call in [11], in [17], in experiment [12], in experiment [18], in experiment [13] and in [14] was inactive.
With `CC(O)COc1ccccc1` (stereo not drawn), the result in experiment [1], in experiment [2], in experiment [3], in experiment [15], in experiment [5] and in [7] was inactive. Further, the call in [8], in experiment [9], in [11], in experiment [12], in experiment [13] and in [14] was inactive. Also, the AC50 in experiment [10] was 26.1 µM (active).
Consider `CCCCCCCCCCCCCCC`, for which the call in [1], in experiment [2], in experiment [3], in experiment [15], in [5] and in experiment [16] was inactive. Moreover, the call in experiment [7], in experiment [10], in [18], in experiment [13] and in experiment [14] was inactive.
With `O=C1OC(=O)C(F)(F)C1(F)F`, the compound was classed as inactive in [1], in experiment [2], in experiment [3], in experiment [4], in experiment [15] and in experiment [16]. Moreover, the call in experiment [7], in experiment [8], in experiment [9], in experiment [10], in [17] and in experiment [12] was inactive. Also, the outcome in experiment [13] and in experiment [14] was inactive.
On to `Oc1c(Cl)ccc(Cl)c1Cl`, for which the call in experiment [1], in experiment [2], in experiment [3], in [19], in [10] and in experiment [11] was inactive. Also, the result in [17], in experiment [12], in experiment [13] and in [14] was inactive.
`CCCCCCCCCCCC(=O)O`: the compound was called inactive in experiment [1], in experiment [2], in experiment [5], in experiment [16], in experiment [9] and in [10]. For the same compound, the compound was classed as inactive in [17], in [12], in [18], in [13] and in experiment [14].
